Percent Effect data for 17 compounds are collected here from ChEMBL document CHEMBL3988442, “University of Dundee, Small-Polar-MMV Screening Library” (2021).

Common to all, as to format: functional
What all share (parameters): scale not given: direction of the effect not stated beside the values
Settings in all cases: 30 µM

Assay [1] has as its target T1, Aspartate--tRNA(Asp/Asn) ligase (Mycobacterium tuberculosis (strain ATCC 25618 / H37Rv)) (UniProt P9WFW3). Also: in the data most compounds retested in dose-response had high values.
T1 sequence (whole entry): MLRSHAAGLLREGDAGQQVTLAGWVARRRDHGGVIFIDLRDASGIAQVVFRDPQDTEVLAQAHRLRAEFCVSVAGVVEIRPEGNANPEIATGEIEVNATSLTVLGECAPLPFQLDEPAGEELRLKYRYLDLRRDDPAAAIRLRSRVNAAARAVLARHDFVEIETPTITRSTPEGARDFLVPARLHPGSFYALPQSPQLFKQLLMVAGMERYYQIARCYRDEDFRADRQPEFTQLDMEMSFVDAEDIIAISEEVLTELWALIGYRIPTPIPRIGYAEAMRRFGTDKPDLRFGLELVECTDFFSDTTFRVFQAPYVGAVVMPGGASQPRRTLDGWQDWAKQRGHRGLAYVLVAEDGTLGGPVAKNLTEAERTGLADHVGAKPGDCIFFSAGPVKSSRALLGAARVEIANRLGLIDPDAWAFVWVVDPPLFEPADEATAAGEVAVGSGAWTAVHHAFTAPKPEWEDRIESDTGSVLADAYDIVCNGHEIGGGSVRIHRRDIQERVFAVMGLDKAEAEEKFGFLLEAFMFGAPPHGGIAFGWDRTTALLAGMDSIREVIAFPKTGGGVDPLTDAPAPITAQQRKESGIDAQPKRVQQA
As to the kind of experiment: Assay for Asp RNA synthetase-1 from Mycobacterium tuberculosis.

Assay [2] deals with Shiga toxin 2 (Escherichia coli O157:H7) (UniProt P09385+P09386). Nature of the assay: E. coli 0.157:H7 Shiga Toxin SOP - stx2 screening assay.
Assay [3] has as its target AMP-activated protein kinase, AMPK (Homo sapiens) (UniProt P54646+O43741+P54619+Q9UGJ0+Q9Y478+Q13131+Q9UGI9). As to the kind of experiment: AMP-dependent Kinase enzyme assay. An in vitro enzyme assay that detects ADP turnover that is directly proportional to AMPK activity. This uses naive AMPK that is activated during the assay with MK-8722.

Each structure is given as a SMILES string.

`CC(C)CN(C)c1ccc(C(=O)N2CCCC2c2cnn(C)c2)cn1` (stereo unspecified): the results for the Percent Effect in assay [1] and in assay [2] were -2.28% and 21%, respectively.

With `O=C1CCCN1Cc1ncn2c1CN(C(=O)c1cccc(F)c1)CCC2`, the results for the Percent Effect in assay [1] and in assay [2] were -3.2% and 3.75%, respectively.

Regarding `Cc1cc(C2CCCN(CCCNS(C)(=O)=O)C2)n[nH]1` (stereo unspecified), the Percent Effect in assay [1] is -3.97%; in assay [2], 8.81%.

Turning to `Cc1ccc(Nc2nccc(C3CN(CC(N)=O)C3)n2)nc1`, the Percent Effect is -1.29% in assay [1] and -33.3% in assay [2].

Take `O=C(c1ccc[nH]1)N1C[C@H]2CN(Cc3cccc(F)c3)C(=O)[C@H]2C1`: the Percent Effect in assay [1] is 0.565%; in assay [2], -9.53%.

In the case of `CN(Cc1ccco1)Cc1ccccc1CNC(=O)c1cc[nH]n1`, the Percent Effect amounted to 0.435% in assay [1] and 9.38% in assay [2].

On to `Nc1cc2c(nn1)CCN(C(=O)CC1CCCC1)C2`, for which the Percent Effect in assay [1] was -1.69%; in assay [2], 2.23%.

Turning to `Cc1cccc(CNC(=O)CNc2cc(CO)ccc2Cl)c1`, the Percent Effect in assay [1] amounted to 5.12%; in assay [2], 0.559%.

`Cc1nccn1-c1nccnc1C1CCN(Cc2ccc(F)cc2)CC1`: the Percent Effect in assay [1] is -0.338%; in assay [2], -6.1%.

With `O=C(NCCOc1cccc(Cl)c1Cl)N1CCC2(CC1)OCCO2`, in assay [3], the Percent Effect is 1.62%.

`O=C(c1ccccc1-n1cccn1)N1CCCN(c2cccnn2)CC1`: the figures for the Percent Effect in assay [1] and in assay [2] were 0.98% and 33%, respectively.

With `Cn1cc(C2=CCN(CCC(=O)NCc3ccc(Cl)cc3)CC2)cn1`, in assay [3], the Percent Effect was found to be 6.44%.

Regarding `Cc1nc(N)nc(C)c1CC(=O)N1CCCN(CC2CC2)C(C(C)C)C1` (stereo unspecified), the Percent Effect in assay [3] was -4.33%.

For the compound `Cc1noc2ncc(C(=O)N(CC3CCOC3)C3CC3)cc12` (stereo unspecified), the Percent Effect in assay [1] was determined as 2.12%; in assay [2] it was 24.4%.

Regarding `Cc1nn(C)c(C)c1C1COCCN1C(=O)c1cnc(N)c(Cl)c1` (stereo unspecified), the Percent Effect in assay [1] is 0.88%; in assay [2] it was -23.7%.

As for `CC(C)c1noc(CCC(=O)NCC2CCS(=O)(=O)C2)n1` (stereo unspecified), the Percent Effect in assay [1] is -3.63%; in assay [2], -17.1%.

Regarding `Cc1ccc(CNC(=O)CN2CCCC(Cn3cncn3)C2)s1` (stereo unspecified), the Percent Effect is -2.78% in assay [1] and -43.9% in assay [2].
